# Hits are enriched below; roughly 6.7% of the tested compounds scored in any of these assays.
# C diff HTS – C. difficile growth inhibitors, primary screen, HTS; Clostridium difficile clinical isolate growth, OD600, 24 h; stronger effect = lower value; AID 1259249, 2017; growth activity, negative = inhibition, % at 16 µg/mL (by protocol); 0.25% of 86,000 active;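 active = mean growth activity at or below -80% and every replicate also at or below -80%; inconclusive = mean at or below -80% but some replicate above -80%; inactive = mean growth activity above -80%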;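 note: 0% = DMSO wells and -100% = levofloxacin 16 µg/mL wells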
# Pf Dd2 inh – P. falciparum Dd2 growth inhibitors, primary screen, SYBR Green fluorescence, single dose replicates | 72 h; stronger effect = lower value | activity change, % at 10 µM | 2.3% of 94,000 active | AID 1159554, 2015; in the data active = activity change below about -80%; inconclusive = no clear call, values can overlap the other calls
# Tcruzi prolif – T. cruzi intracellular proliferation inhibitors, primary screen, cell-based, beta-gal Tulahuen parasites, NIH3T3 host, luminescence; T. cruzi beta-gal in NIH3T3, GalScreen luminescence, 90 h; inhibition, % at 8.34 µM; 5.9% of 77,000 active; AID 624255, 2012;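 active = mean inhibition above about 93%, with at least 55% of replicates each passing it, limit read from the data, passing the limit was not always enough; inconclusive = only one of those two conditions holds; inactive = neither condition holds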
# Active calls of the source: *; ? = inconclusive; / = no result shown.
SMILES,C diff HTS,Pf Dd2 inh,Tcruzi prolif
CC(C)C#Cc1ccc2c(c1)O[C@H](CN(C)Cc1ccccc1)[C@@H](C)CN([C@H](C)CO)S2(=O)=O,11,-42,3
CCCC#Cc1ccc2c(c1)O[C@H](CN(C)C(=O)C1CC1)[C@H](C)CN([C@H](C)CO)S2(=O)=O,4,-51,27
C[C@@H]1CN([C@@H](C)CO)C(=O)Cc2cc(NC(=O)Cn3cnnn3)ccc2O[C@@H]1CN(C)S(C)(=O)=O,-4,18,-19
O=S(=O)(c1ccccc1)N1CCCCN2[C@H](CO)[C@@H](c3ccc(-c4ccccc4)cc3)[C@@H]2C1,-8,5,49
C[C@H]1CN([C@@H](C)CO)C(=O)c2c(c3ccccc3n2C)-c2ccccc2CO[C@@H]1CN(C)C(=O)Nc1ccc(-c2ccccc2)cc1,1,-89*,/
Cc1noc(C)c1NC(=O)N(C)C[C@H]1Oc2ccc(NC(=O)C3CC3)cc2CC(=O)N([C@@H](C)CO)C[C@H]1C,4,-83*,-16
O=C1CS(=O)(=O)C(c2ccccc2)N1c1ccc(Cl)cc1 (stereo not drawn),1,/,/
C[C@H]1CCCCO[C@H](CN(C)S(=O)(=O)c2ccc(Cl)cc2)[C@@H](C)CN([C@@H](C)CO)C(=O)c2cc(NS(=O)(=O)c3ccccc3)ccc2O1,0,-90*,/
Cc1noc(C)c1NC(=O)Nc1cccc2c1O[C@@H](CN(C)C(=O)Nc1cccc3ccccc13)[C@@H](C)CN([C@@H](C)CO)C2=O,2,-6,-32
COc1ccc(NC(=O)N2CC(=O)N3[C@H](C2)[C@@H](c2ccc(C#CCC4CCCC4)cc2)[C@@H]3CO)cc1,0,-58,/
CCCC#Cc1ccc([C@@H]2[C@@H](CO)N(C(=O)C3CCCCC3)[C@H]2C#N)cc1,1,-34,89
O=C(N[C@@H]1CC[C@@H](CCNS(=O)(=O)c2ccccc2)O[C@@H]1CO)c1cccc(F)c1,-2,2,-37
C[C@H](CO)N1C[C@H](C)[C@H](CN(C)C(=O)Nc2ccc3c(c2)OCO3)OCc2ccccc2-c2c(n(C)c3ccccc23)C1=O,-2,-85*,92
COc1ccc(S(=O)(=O)Nc2cccc3c2O[C@@H](CN(C)Cc2ccc(C(=O)O)cc2)[C@@H](C)CN([C@@H](C)CO)C3=O)cc1,/,29,21
COc1ccc(-c2ccccc2[C@H]2[C@@H](C#N)N(C(=O)NC3CCCC3)[C@H]2CO)cc1,4,-94*,/
CC(C)NC(=O)N(C)C[C@H]1Oc2c(NC(=O)c3nc4ccccc4s3)cccc2C(=O)N([C@H](C)CO)C[C@H]1C,0,-83*,-16
N#Cc1cccc(-c2ccc([C@H]3[C@@H](CO)N4CCCCN(C(=O)Nc5cccc(F)c5)C[C@H]34)cc2)c1,38,-69,81
C[C@@H]1CCCCO[C@H](CN(C)C(=O)Nc2ccc(C(F)(F)F)cc2)[C@@H](C)CN([C@H](C)CO)C(=O)c2cc(NC(=O)Nc3ccc(F)cc3)ccc2O1,0,-23,?
CO[C@H]1CN(C)C(=O)c2cc(NC(=O)Nc3cccc(F)c3)ccc2OC[C@@H](C)N(C(C)=O)C[C@H]1C,/,-22,17
C[C@@H]1CN([C@@H](C)CO)C(=O)c2cc(NS(=O)(=O)c3ccc(F)cc3)ccc2O[C@@H](C)CCCCO[C@H]1CN(C)C(=O)Cc1ccccc1,-1,-27,19
COc1ccc(NC(=O)N(C)C[C@H]2Oc3c(NC(=O)Nc4ccccc4)cccc3C(=O)N([C@@H](C)CO)C[C@H]2C)cc1,-9,-89*,-16
C[C@H](CO)N1C[C@H](C)[C@@H](CN(C)Cc2ccc(C(F)(F)F)cc2)OCCCC[C@H](C)Oc2ccc(NC(=O)Cc3ccccc3)cc2C1=O,/,-81*,1
C[C@@H]1CCCCO[C@H](CN(C)Cc2ccc(Cl)c(Cl)c2)[C@H](C)CN([C@@H](C)CO)C(=O)c2cc(NC(=O)Nc3ccc(C(F)(F)F)cc3)ccc2O1,16,?,60
CCCC(=O)Nc1ccc2c(c1)C(=O)N(C)[C@@H]1CC[C@H](CC(=O)NCCc3ccccc3)O[C@@H]1CO2,2,10,3
C[C@@H]1CN([C@H](C)CO)C(=O)c2cccc(NC(=O)CCCCCC(=O)Nc3ccccc3N)c2O[C@H]1CN(C)Cc1ccc(C(F)(F)F)cc1,-10,-92*,/
N#C[C@@H]1[C@@H](c2ccccc2)[C@H](CO)N1C(=O)C1CCCC1,-4,16,53
OC[C@@H]1[C@H](c2ccc(-c3ccc(F)cc3)cc2)[C@@H]2CN(Cc3ccccn3)CCCCN12,-8,-19,70
O=S(=O)(NC[C@@H]1CC[C@@H]2[C@@H](CN2CC(c2ccccc2)c2ccccc2)O1)c1ccccc1F,/,-5,/
CC(=O)N(C)C[C@H]1Oc2ncc(-c3cccc(C#N)c3)cc2C(=O)N([C@@H](C)CO)C[C@H]1C,1,24,-25

# Screens deposited in PubChem BioAssay by Broad Institute.
